Imprint erasure: induces erasure of genomic imprints in mouse ES cells | mouse ES Peg3-LacZ reporter, beta-gal luminescence, 40 h | Potency, µM (highest dose often 60.7 µM), for inactives: at the highest dose activity change, positive = activation, actives largely listed as activators | actives 0.02% (n = 110,000)
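Gelatin-coated wells received 300 freshly trypsinized female ES cells with a Peg3LacZ-Neo reporter on the maternal allele, then incubated 40 hours at 37C. BetaGlo was added for 5 minutes at room temperature before a single luminescence read.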
p53ts 32C tox: p53ts cell cytotoxicity, permissive temperature; Potency, µM (series often up to 46.1 µM), for the others: top-dose activity change, negative = cytotoxicity, most hits filed as cytotoxic; H1299-p53A138V at 32C, ATP luminescence viability, 24 h; AID 924; actives 0.93% (n = 130,000);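 note: 0% = DMSO and -100% = full killing by reference compound; nearly all actives have a fitted effect of over 55% in size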
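H1299-p53 A138V cells (temperature-sensitive p53) exposed 24 h to up to 46 uM compound at 32C, where p53 is wild-type in conformation. Viability read as ATP luminescence and normalised to DMSO and 100 uM tamoxifen. AC50 fitted with the Hill equation.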
p53ts 39C tox: p53ts cell cytotoxicity, nonpermissive temperature | H1299-p53A138V viability at 39C, ATP luminescence, 24 h | Potency, µM (top dose mostly 46.1 µM), inactives show at the top dose activity change, negative = cell killing, usual class: cytotoxic | actives 1.5% (n = 130,000); note: % is set by controls: 0 for no effect and ±100 for the full control effect; nearly all actives have a fitted effect of over 55% in size
Starred values were filed as active, the others as inactive; ? = inconclusive; · = not tested or not shown; ! = not confirmed by another sample; [ ] = remark or other dose. Shown are actives, neighbours in structure and some others; about 1.8% of the full set was active somewhere. Calls come from the whole dose curve; as a rule, active = well fitted curve in the direction sought with a large enough effect; inconclusive = small, poorly fitted or top-dose-only effect, or another doubt; inactive = no such curve, though single readings can be large; an effect the other way counts as inactive or inconclusive. Potency is the fitted concentration of half-maximal effect.

SMILES	Imprint erasure	p53ts 32C tox	p53ts 39C tox
CN(C)CCCNc1c2c(nc3ccc(Cl)cc13)CCCC2	10%[10.9 µM]	-15%[9.22 µM]	-5%[9.22 µM]
CC(C)[C@@]1(NC(=O)[C@@H]2C[C@H]3c4cccc5[nH]cc(c45)C[C@@H]3N(C)C2)O[C@@]2(O)[C@H]3CCCN3C(=O)[C@H](Cc3ccccc3)N2C1=O	-4%	?	32µM*!
CN1C[C@H](C(=O)N[C@]2(C)O[C@@]3(O)[C@@H]4CCCN4C(=O)[C@H](Cc4ccccc4)N3C2=O)C=C2c3cccc4[nH]cc(c34)C[C@H]21	-6%	9%[1.84 µM]	4%
CCCOc1ccc(C(=O)Nc2ccc(-c3cc4ccccc4oc3=O)c(C)c2)cc1	-20%[10.9 µM]	?	6.3µM*
Cc1ccc(CNC(=O)C(=O)NCC(c2cccnc2)N2CCN(c3ccc(F)cc3)CC2)cc1 (stereo not drawn)	-10%[10.9 µM]	-2%	-3%
Cc1oc(-c2ccccc2Cl)nc1CN1C(=O)CN=C(c2ccccc2)c2cc(Cl)ccc21	-14%[10.9 µM]	-4%	-8%
COc1cc([C@@H](O)CN)ccc1O	·	5%	10%
O=C(Nc1nc2ccccc2s1)c1cccn(Cc2ccccc2)c1=O	-24%[10.9 µM]	-2%	?
C[C@@H](Cc1cccc(C(F)(F)F)c1)NCCCc1ccccc1	-23%	-5%	25µM*
